An excerpt weighted towards active compounds, which were near 3.8% of everything screened.
FGF22 binding – shifts melting point of recombinant human FGF22. Q9HCT0. recombinant FGF22 thermal shift, SYPRO orange fluorescence; percent of sucrose octasulfate shift, DMSO zero. activity (Tm shift, normalised), % at 9.99 µM. actives 1.5% (n = 340,000). AID 651658;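 active means mean Tm shift, scaled 0 neutral to 100 positive control, at about 1.3% or above, every replicate too, limit read from the data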
ADAM10 inh – inhibitors of human ADAM10; O14672; recombinant ADAM10, EDANS/DABCYL FRET peptide cleavage, 3 h; inhibition, % at 7 µM; actives 0.62% (n = 370,000);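 active means inhibition above a per-campaign cutoff equal to the mean of compounds falling between control-based bounds plus 3 SD, cut at about 20% in these data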;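 further: 0% = DMSO wells while the 100% control is not disclosed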
Ecoli rRNA inh – inhibits bacterial ribosomal RNA function over humanized ribosomes. GFP signal change (wild-type ribosome), % (concentration not given with the values). E. coli WT GFP vs humanized-ribosome RFP mutants, fluorescence, 24 h; hits give low values; DMSO median 0, no signal -100. actives 1.6% (n = 350,000);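 active means significant combined selectivity score with lowered wild-type GFP, culture density cut under 30%, mutant RFP and density less affected; inactive means any of these conditions unmet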
KLK7 zymogen act – activators of human kallikrein-7 zymogen; activation, % at 7 µM; purified proKLK7, EDANS-DABCYL substrate fluorescence; 100% is mature enzyme control, 0% vehicle; actives 0.9% (n = 370,000); P49862;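 active means activation above the mean of all tested compounds plus 3 SD, computed per campaign excluding outliers beyond control limits, cut at about 13% in these data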
ADAM17 inh – inhibits human ADAM17 | P78536 | recombinant ADAM17, EDANS/DABCYL FRET peptide cleavage | inhibition, % at 6.95 µM | actives 0.83% (n = 370,000);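 active means inhibition above the mean of compounds lying between control limits plus 3 SD, set per campaign, cut at about 8.5% in these data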;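 further: 0% = DMSO-only wells as the low control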
proKLK7 act conf – proKLK7 activation, confirmation; shares compounds with KLK7 zymogen act; purified proKLK7, EDANS-DABCYL substrate fluorescence; scaled: vehicle 0, mature enzyme 100; activation, % at 7 µM; actives 68% (n = 3,200);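 active means activation, as change over the incubation, above the mean of all tested compounds plus 3 SD, cut at about 13% in these data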
EDANS interfere – optically interferes with EDANS-DABCYL signal, flagging KLK7 hits; shares compounds with KLK7 zymogen act; EDANS-DABCYL substrate fluorescence interference, no enzyme, 4 h; solvent 0%, active enzyme control 100%; actives 80% (n = 3,200); AID 686952; activation, % at 7 µM;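 active means activation above the all-compound mean plus 3 SD, ignoring values outside control-based bounds, cut at about 4.8% in these data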;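 further: value is the 4 h activation minus the activation read at time zero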
K7 EDANS ctr – EDANS fluorescence interference in dose response, no enzyme | shares compounds with KLK7 zymogen act | EDANS-DABCYL peptide fluorescence interference | EC50, µM | actives 20% (n = 250);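 active means compounds that raise the fluorescence signal in this interference counterscreen, with EC50 at or below 10 µM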;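 further: intact quenched peptide substrate alone read at 355 nm excitation and 520 nm emission; signal is fluorescence gain from T0 to T4 after four hours at room temperature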
Starred values were filed as active, the others as inactive; i = inactive; · = no result given.

SMILES	FGF22 binding	ADAM10 inh	Ecoli rRNA inh	KLK7 zymogen act	ADAM17 inh	proKLK7 act conf	EDANS interfere	others
COc1ccc(-c2cc(C(=O)N3CCCC3)c3ccccc3n2)cc1	0	i	-14	22*	i	-19	2
CC(C)[C@H](NC(=O)OCc1ccccc1)C(=O)OCc1cc(=O)oc2cc(O)ccc12	-1	-334	-11	28*	-118	62*	60*
COc1ccc(S(=O)(=O)NCCOc2ccccc2)cc1-n1cnnn1	43	-3	8	0	-2	·	·
CO[C@H]1CN(C)C(=O)c2ccc(NC(=O)Nc3c(C)noc3C)cc2OC[C@H](C)N(C)C[C@H]1C	0	·	1	·	·	·	·
Cc1cc(=O)oc2c3c(cc(OCC(=O)NC4CC4)c12)OC(C)(C)CC3	0	i	·	15*	-280	22*	27*
CCCCCN(C(=O)CCc1cn(CCCCC)c2ccccc12)c1ccc(Oc2cccnc2)cc1	0	-2	13	0	-3	·	·
COc1ccc(-c2cc(=O)c3cccc(CC(=O)O)c3o2)cc1	0	i	4	79*	i	83*	81*
CCCCn1c(=NC(=O)c2ccco2)c(C(=O)OCC)cc2c(=O)n3ccccc3nc21	·	i	·	50*	i	21*	21*
CC1CN(C(=O)C(C)Sc2nc3ccccc3s2)CC(C)O1 (stereo unspecified)	·	3	·	0	1	·	·
OCCNc1c2ccccc2nc2c(F)c(F)c(F)c(F)c12	·	i	·	18*	-303	19*	8.6*	K7 EDANS ctr=>69
CC=Cc1ccc2n(c1=O)C[C@H]1[C@H](CO)[C@@H](C(=O)NCc3ccc4c(c3)OCO4)[C@@H]2N1C(=O)CC (mixture of isomers)	0	·	0	·	·	·	·
CC(=O)N1[C@H](CO)[C@@H](c2ccccc2)C12CN(C(=O)CN1CCOCC1)C2	·	·	4	·	·	·	·
N#Cc1c(=O)c2nc(NCc3ccccc3)ncc2n2ccccc12	·	-402	·	19*	-103	24*	26*
Cc1noc(C)c1NC(=O)N(C)C[C@H]1OCCCC[C@@H](C)Oc2ccc(NS(C)(=O)=O)cc2C(=O)N([C@H](C)CO)C[C@H]1C	0	·	4	·	·	·	·
N=c1c(C(=O)NCCN2CCOCC2)cc2c(=O)n3ccccc3nc2n1CCCN1CCOCC1	0	i	22	14*	-381	4	5.0*
Oc1ccc(-c2nc3ccccc3s2)cc1	0	-449	-28	-21	-133	·	·
CN(C)CCCNC(=O)C[C@H]1C[C@H](C(=O)N2CCOCC2)[C@@]2(CCC3CCCC3)c3[nH]c4cc(-c5ccco5)ccc4c3CCN2C1=O	0	-176	-18	68*	-44	51*	51*
CC1(C)C2CC=C(/C=N/NC(=O)c3ccc(O)cc3)C1C2 (stereo unspecified)	·	2	·	1	-2	·	·
C=CCNC(=S)NNC(=O)c1cccn(Cc2ccc(Cl)cc2)c1=O	·	-405	-3	27*	-62	39*	47*
C[C@@H]1CN([C@@H](C)CO)C(=O)Cc2cc(NS(=O)(=O)c3ccc(Cl)cc3)ccc2O[C@H]1CN(C)C(=O)Nc1ccc2c(c1)OCO2	·	·	-1	·	·	·	·
Cc1ccc(C2Nc3ccccc3C(=O)N2Cc2ccco2)cc1 (stereo unspecified)	·	i	·	13*	-319	-22	-19
Cc1cnc(-c2nnc(N(C)C(=O)C3CCOC3)s2)cn1 (stereo unspecified)	·	-122	·	31*	-40	43*	46*
COc1ccc2c3c(n(C)c2c1)[C@H](CO)N(Cc1ccccc1)CC31CCN(C(=O)c2ccccc2F)CC1	0	·	12	·	·	·	·
COCCCn1c(=N)c(C(N)=S)cc2c(=O)n3cccc(C)c3nc21	0	i	1	35*	i	21*	24*

Compound activity: PubChem BioAssay, several laboratories
